Screening results (PubChem BioAssay)
KAT2A inh – blocks human GCN5L2 histone acetyltransferase; actives 0.21% (n = 390,000); Potency, µM (series often up to 58.9 µM), for inactives: at the highest dose activity change, negative = inhibition, usual class: inhibitors; Q92830; GCN5L2 HAT assay, ThioGlo1 CoA-SH fluorescence; note: % is set by controls: 0 for no effect and ±100 for the full control effect
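ThioGlo1-coupled HAT assay: 20nM GCN5L2, 70uM acetyl-CoA, 75uM H3(1-25) peptide, pH 7.5. Fluorescence read at 340/540nm at start and after 20 min at room temperature.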
Epigenetic derep – derepresses silenced GFP reporter in murine cells. murine LDR cells, GFP reporter derepression, 30 h. Potency, µM (top dose mostly 53.9 µM), without a hit: at the highest dose GFP activation, most hits filed as activators. actives 0.2% (n = 280,000). AID 1865; note: % of control where 0% means no effect; nearly all actives have a fitted effect of over 60% in size
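In this reporter-derepression format, murine cells bearing a silenced integrated CMV-GFP locus incubate with test compound (30 h, 37 C), then are washed and imaged; fluorescent objects of 20–120 um count as induced cells.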
KDM4E inh – JMJD2E (human) inhibition; B2RXH2; JMJD2E catalytic domain, FDH-coupled NADH fluorescence (FDH is formaldehyde dehydrogenase); Potency, µM (doses to about 57.1 µM), without a hit: at the highest dose activity change, negative = inhibition, hits mostly inhibitors; actives 1.6% (n = 230,000); AID 2147; active = well fitted inhibition curve with a large enough effect, not every such curve was filed as active; inconclusive = small, poorly fitted or top-dose-only effect, or another doubt; inactive = no such curve, though single readings can be large or run the other way;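 note: 0% = wells with enzyme and -100% = buffer wells without enzyme; nearly all actives have a fitted effect of over 50% in size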
Target sequence (B2RXH2 1-337 limits assumed): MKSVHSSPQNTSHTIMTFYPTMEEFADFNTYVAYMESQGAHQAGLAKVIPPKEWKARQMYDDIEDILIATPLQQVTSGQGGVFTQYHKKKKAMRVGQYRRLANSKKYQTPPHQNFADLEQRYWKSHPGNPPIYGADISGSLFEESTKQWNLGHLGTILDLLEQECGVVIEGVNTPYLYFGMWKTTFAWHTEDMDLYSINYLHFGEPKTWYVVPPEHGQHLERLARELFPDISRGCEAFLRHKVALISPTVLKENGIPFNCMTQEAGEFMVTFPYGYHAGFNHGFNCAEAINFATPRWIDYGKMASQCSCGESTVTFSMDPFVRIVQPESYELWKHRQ
IMPase Li inh – membrane-permeable IMPase blocker, potentiated with lithium; Potency, µM (highest dose often 59.4 µM), without a hit: at the highest dose activity, negative = IMPase inhibition, actives largely listed as inhibitors; AID 1457; actives 0.35% (n = 210,000); CHO-M1 cells, IP1 TR-FRET (IP-One), carbachol + lithium;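 note: IP1 builds up when IMPase is blocked and the TR-FRET signal falls; plate controls were basal vehicle for no effect and high inhibitor control for full effect; nearly all actives have a fitted effect of over 50% in size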
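Test compounds were applied to CHO-M1 cells previously cultured for 16–30 h at 2000 per well. A small lithium amount accompanied them; after 30 min at 37C, IP1 was quantified by TR-FRET.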
NPSR antagonist – antagonists of human neuropeptide S receptor cAMP signaling; Q6W5P4; CHO-NPSR cells, cAMP TR-FRET, antagonist mode; Potency, µM (highest dose often 38.3 µM), inactives show at the highest dose activity change, negative = inhibition, actives largely listed as inhibitors; actives 1% (n = 220,000); AID 1461; note: % is set by controls: 0 for no effect and ±100 for the full control effect; nearly all actives have a fitted effect of over 50% in size
Target sequence (Q6W5P4 whole entry, looked up): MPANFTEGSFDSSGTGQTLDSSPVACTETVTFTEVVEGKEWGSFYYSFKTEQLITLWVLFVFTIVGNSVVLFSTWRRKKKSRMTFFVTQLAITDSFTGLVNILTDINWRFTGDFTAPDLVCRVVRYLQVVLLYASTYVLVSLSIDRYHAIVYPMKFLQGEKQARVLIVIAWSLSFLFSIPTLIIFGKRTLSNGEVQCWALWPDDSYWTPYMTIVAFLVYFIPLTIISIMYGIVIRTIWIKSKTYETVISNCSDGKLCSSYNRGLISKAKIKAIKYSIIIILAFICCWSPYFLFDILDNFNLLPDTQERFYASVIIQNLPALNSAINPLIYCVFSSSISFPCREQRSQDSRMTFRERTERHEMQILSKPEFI
Sfp PPTase inh – blocks B. subtilis Sfp PPTase activity | Q9F4F7 | Biochemical Sfp PPTase activity, qHTS | Potency, µM, without a hit: largest response in the series, negative = inhibition, most hits filed as inhibitors | actives 3.5% (n = 310,000);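 note: the enzyme is Sfp with the accession as filed and its product quenches rhodamine fluorescence; 0% = enzyme reaction without inhibitor and -100% = no enzyme wells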
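Buffer: 50 mM Hepes-Na pH 7.6, 10 mM MgCl2, 0.01% Nonidet P-40, 0.01% BSA. Enzyme 15 nM, pre-exposed to compound 15 min; substrates then added and fluorescence change tracked over 30 min.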
* = called active by the depositor; ? = inconclusive; / = no result given; [ ] = another dose, or the depositor's remark. In the library only some 3.6% were active in any assay of this set; here they are far more common. Unless noted, calls come from the whole dose curve; as a rule, active = well fitted curve in the direction sought with a large enough effect; inconclusive = small, poorly fitted or top-dose-only effect, or another doubt; inactive = no such curve, though single readings can be large; an effect the other way counts as inactive or inconclusive. Potency is the fitted concentration of half-maximal effect.

SMILES | KAT2A inh | Epigenetic derep | KDM4E inh | IMPase Li inh | NPSR antagonist | Sfp PPTase inh
CC(C)(C)N1C(=O)[C@H]2[C@H]3[C@H](O)[C@H](O)C/C(=N/OC[C@@H](O)COCc4ccco4)[C@H]3CC[C@@H]2C1=O | / | 1%[10.1 µM] | / | / | / | 21%
O=C(CNC(=O)C(c1ccccc1)c1ccccc1)N/N=C/c1ccc(O)cc1O | -13% | -1% | 20µM* | / | -3% | 17%
COC(=O)[C@@]1(Cc2ccc(OC)cc2)[C@H]2c3cc(C(=O)N(C)C)n(CCc4c[nH]c5ccc(O)cc45)c3C[C@H]2CN1C(=O)c1ccccc1 | / | 6% | 5% | 8% | / | 12%
O=C1[C@@H]2[C@H]3[C@H](O)[C@H](O)C/C(=N/OCc4ccccc4)[C@@H]3CC[C@H]2C(=O)N1c1ccc(F)cc1F | / | 0%[10.1 µM] | / | / | / | 11%
Cc1c(Cl)cccc1NC(=O)CC1SCCNC1=O (centres undefined) | 2% | -1% | 8% | 33%[38.3 µM] | -7%[46.1 µM] | 15%
Cc1ccc(/C=c2\sc3nc(-c4ccco4)nn3c2=O)o1 | -19% | 0% | ? | ? | 4%[46.1 µM] | 25µM*
CC[C@H](C)[C@H](NC(=O)CNC(=O)[C@H](CCCNC(=N)N)NC(=O)CNC(=O)[C@@H](NC(=O)[C@H](Cc1ccc(O)cc1)NC(=O)[C@H](Cc1c[nH]c2ccccc12)NC(=O)[C@H](C)NC(=O)[C@@H]1CCCN1C(=O)[C@H](CC(N)=O)NC(=O)[C@@H](NC(=O)[C@H](CC(=O)O)NC(=O)[C@@H]1CCCN1C(=O)[C@@H](N)[C@@H](C)O)[C@@H](C)CC)[C@@H](C)O)C(=O)N[C@@H](CCCNC(=N)N)C(=O)N1CCC[C@H]1C(=O)N[C@H](C(=O)NCC(=O)N[C@@H](CCCNC(=N)N)C(=O)N[C@@H](Cc1ccccc1)C(N)=O)C(C)C | 1% | / | / | / | / | 13%
O=C(C1=C(O)C(=O)N(c2ncccn2)C1c1cccc(Cl)c1)c1ccco1 (centres undefined) | / | 0% | ? | ? | 4%[46.1 µM] | 56µM*
COCc1cc(C)n(CC(=O)Nc2cccc(C(C)=O)c2)c(=O)c1C#N | -5% | 1% | / | / | / | /
CC(=O)[C@H]1CC[C@@H]2[C@]1(C)CC=C1[C@@]23C=C[C@]2(C[C@H](O)CC[C@@]12C)[C@H](C(=O)O)[C@@H]3C(=O)O | / | / | / | -1% | / | /
CCc1ccc(NC(=O)c2sc3nc(C)c(Cl)c(C)c3c2NC(=O)c2ccccc2)cc1 | 1% | 1% | / | / | / | /
CCOC(=O)C1=C(c2ccccc2)N=c2s/c(=C\c3ccc(O)cc3)c(=O)n2C1c1cccs1 (centres undefined) | -16% | 4% | -5% | 6%[38.3 µM] | 10µM* | -6%
CC(=O)NCCCS(=O)(=O)O | -5% | / | / | / | / | 17%
O=C(Nc1ccccc1F)c1ccc(O)c2ncccc12 | 1% | / | / | / | / | /
O=C(CSc1nnc(NC(=O)c2ccccc2)s1)NCC1CCCO1 (centres undefined) | ? | / | / | / | / | 4%
Cc1cc(N=NC(=O)c2ccccc2)ccc1O | -10% | 1% | ? | 18% | 20% | 50µM*
NC(=S)Cc1nc(-c2ccccc2)cs1 | -6% | ? | -1% | -5% | 21% | 56µM*
O=C(O)C(S)[C@@H](S)C(=O)O (some centres undefined) | 7.1µM* | 0% | ? | 11% | / | -90%
Nc1ccc(C(=O)O)c(O)c1 (tested in a mixture with another compound) | / | 0% | / | 4% | / | 2%
Cc1ccc(-c2ccc(=O)n(CC(=O)NCCc3ccccc3)n2)cc1 | 3% | 7% | / | / | / | /
COc1ccc2[nH]cc(CCNc3nc(-c4ccc(N(C)C)cc4)nc4ccccc34)c2c1 | -25% | / | / | -2% | / | 18µM*
CCCCc1nc2c(c3c1C[C@H](C)OC3)CN(S(=O)(=O)c1ccccc1C(=O)OC)CC2 | / | / | 3%[11.4 µM] | 7% | / | -22%
O=[N+]([O-])c1cccc2c[nH]nc12 | ? | 1% | 35µM* | 10% | / | -23%
O=S(=O)(c1ccccc1)c1nc(-c2cccs2)oc1NCC1CCCO1 (centres undefined) | -6% | 0% | ? | 14% | -14%[46.1 µM] | 56µM*
Cc1sc(N)nc1C12CC3CC(CC(C3)C1)C2 | -6% | -1% | -6% | -14% | 47% | -12%
SMILES | KAT2A inh | Epigenetic derep | KDM4E inh | IMPase Li inh | NPSR antagonist | Sfp PPTase inh
O=C(O)c1ccc2c(c1)C1C=CCC1C(c1ccncc1)N2 (centres undefined) | 2% | 0% | 14µM* | / | -8% | ?
CCCc1cc(=O)oc2c3c(c(Cl)cc12)OCN(CCCO)C3 | 13µM* | / | / | / | / | -3%
CCn1c(N)c(C(=O)NCCCOC)sc1=S | -11% | -3% | ? | -11%[38.3 µM] | -21%[46.1 µM] | 20µM*
COCCn1c(=O)c(-c2ccc(Cl)cc2)nc2cnc(Nc3ccccc3)nc21 | -16% | / | / | -4% | / | 22%
COc1ccc(C(C2C(=O)CC(C)(C)CC2=O)C2C(=O)CC(C)(C)CC2=O)cc1 | 1% | 0% | -22% | / | 34% | 25µM*
O=C(O)c1nnsc1COCc1ccccc1 | / | / | / | 0% | / | /
O=C(CSc1nnc(CNC(=O)c2ccco2)o1)Nc1ccccc1 | -4% | -5% | 0% | 2% | 5% | 8%
CC1(CC(=O)N/N=C/c2cc(Br)c(O)cc2O)OCCO1 | ? | 0% | 25µM* | 15%[38.3 µM] | -9%[46.1 µM] | 19%
O/N=C/c1ccc2cccc(O)c2n1 | -3% | -2% | 32µM* | / | 7% | ?
O=c1[nH]c(CN2CCN(S(=O)(=O)c3ccc4ccccc4c3)CC2)nc2ccccc12 | -1% | -2% | ? | -9% | -26% | -6%
CN(C)CCCNCC(=O)c1c(-c2ccccc2)n(C)c2ccccc12 | 19% | / | / | / | / | 40µM*
COc1ccccc1CNC(=O)CSc1nc(N)c(C#N)c(-c2cccs2)c1C#N | -11% | -3% | -6% | 3.5µM* | 1%[46.1 µM] | 8%
Cc1nc2c(cnn2-c2ccccc2Cl)c(=O)n1-c1ccc(N2CCC(C)CC2)cc1 | 0% | 3% | -4% | 44%[38.3 µM] | 13µM* | 6%
O=C1C2C3C=CC(C3=C(c3ccccc3)c3ccccc3)C2C(=O)N1Cc1ccccc1 (centres undefined) | -1% | 0% | 3% | 16%[38.3 µM] | -12%[46.1 µM] | 50µM*
COc1ccc(NC(=O)CNS(=O)(=O)c2ccc(Cl)cc2)cc1 | -10% | 1% | 0% | 13% | 11% | -9%
CC1(C)Cc2ccccc2C(NNC(=O)c2ccccn2)=N1 | -11% | ? | 25µM* | -12%[38.3 µM] | -13%[46.1 µM] | 9%
O=c1cnnc(N/N=C/c2ccc3c(c2)OCO3)[nH]1 | -11% | 4% | -7% | / | 11% | ?
CCCC1=NN(c2ccc([N+](=O)[O-])cc2)C(=O)/C1=C/N(C)C | -2% | 0% | 6% | -3% | 3% | 79µM*
COC(=O)c1cc(Br)c(=O)n(-c2nccs2)c1 | -6% | 1% | -11% | 10µM* | ? | -10%
O=C(CSc1ccc(-c2ccco2)nn1)NC1CCCCC1 | -7% | 0% | ? | -13% | 12% | 25µM*
COc1cc(/C=C2/SC(=S)NC2=O)ccc1OS(=O)(=O)c1ccc(C)cc1 | ? | 0% | 3% | 7% | -59% | 25µM*
COc1ccc2oc(=O)c(C(=O)OCc3ccccc3)cc2c1 | -4% | / | / | / | / | 50µM*
